Screening data (PubChem BioAssay)
LASV entry inh: qHTS for Inhibitors of binding or entry into cells for Lassa Virus. Lassa virus pseudotyped entry inhibition, cell-based qHTS. Potency, µM (series often up to 49.2 µM), inactives show at the top dose activity change, negative = inhibition, usual class: inhibitors. actives 4.1% (n = 18,000). AID 720533, 2013
MARV entry inh: qHTS for Inhibitors of binding or entry into cells for Marburg Virus. Marburg virus pseudotype entry/binding inhibition, cell-based. Potency, µM (top dose mostly 49.2 µM), without a hit: top-dose activity change, negative = inhibition, actives largely listed as inhibitors. AID 720532, 2013. actives 6.5% (n = 18,000)
Starred values were filed as active, the others as inactive; ? = inconclusive; . = no result given; ! = a repeat was not active; [ ] = remark or other dose. Most compounds without a hit are left out; they make up all but 8% or so of the library. Calls come from the whole dose curve; tested in HEK293 cells. % is set by controls: 0 for no effect and ±100 for the full control effect; potency is the fitted concentration of half-maximal effect.

SMILES | LASV entry inh | MARV entry inh
COC(=O)C1=C(C)C(=O)[C@]2(O)c3ccccc3N(C)[C@]12C | -18.1%[8.59 µM] | 18.2%[8.59 µM]
Clc1ccccc1C(c1ccccc1)(c1ccccc1)n1ccnc1 | 12.6µM* | 11.2µM*
CCc1ccc(S(=O)(=O)O)cc1 | -8.2% | -2.6%
CCCOC(=O)c1cc(O)c(O)c(O)c1 | -22.0% | 25.1µM*
C=CCC(C)(O)c1cccc(C(F)(F)F)c1 (stereo unspecified) | -10.2% | 3.3%
CC(Cc1ccccc1)NCc1ccccc1Cl (stereo unspecified) | -1.8% | 2.8%
CC(C)(Cc1c[nH]c2ccccc12)NCC(O)COc1ccccc1C#N (stereo unspecified) | ? | 7.94µM*
CN1CC(O)C2=CC(=O)C(=O)C=C21 (stereo unspecified) | 0.6% | 8.91µM*
O=C(c1cccs1)N1C[C@@H](n2cc(-c3ccc(F)cc3)nn2)[C@@H](O)C[C@@H]1c1ccc(Cl)cc1 | -26.6% | ?
COc1ccc([C@]23Cc4ccccc4[C@H](O2)c2c(cc(-c4ccccc4)oc2=O)O3)cc1 | 2.6%[8.59 µM] | 38.2%[8.59 µM]
COC(=O)N(C=Cc1ccc(OC)cc1)CCc1ccc(OC)c(OC)c1 | 1.2%[8.59 µM] | 2.8%[8.59 µM]
CN1[C@@H](c2ccccc2)COc2c(Cl)cccc2S1(=O)=O | -44.3% | -9.5%
COC(=O)c1cccc(C(=O)N2CCc3c(C(=O)OC)c(OCc4ccccn4)cc(=O)n3CC2)c1 | 3.6% | -16.4%
CC(C)CC1C(=O)N(Cc2cn(CCC3OCCCO3)nn2)CCS(=O)(=O)N1Cc1ccc(-c2ccc(F)nc2)cc1 (stereo unspecified) | -9.5% | ?
CCOC(=O)CCC(=O)O[C@H]1[C@H](O[C@@H]2[C@@H](C)[C@H](O[C@H]3C[C@@](C)(OC)[C@@H](O)[C@H](C)O3)[C@@H](C)C(=O)O[C@H](CC)[C@@](C)(O)[C@H](O)[C@@H](C)C(=O)[C@H](C)C[C@@]2(C)O)O[C@H](C)C[C@@H]1N(C)C | 0.8% | 7.8%
COC(=O)N[C@@H](C=Cc1ccccc1)[C@@H](C)[N+](=O)[O-] | -8.7%[8.59 µM] | 2.4%[8.59 µM]
NCCNS(=O)(=O)c1cccc2c(Cl)cccc12 | ? | 10µM*
COc1ccccc1Nc1ncc(-c2ccccc2)o1 | 2.0% | 10.0%
Cc1cc2c(C(C)C)c(O)c(O)c(C=O)c2c(O)c1-c1c(C)cc2c(C(C)C)c(O)c(O)c(C=O)c2c1O | 11.2µM* | 20µM*
CCN1C(N(C)CCOC)=NC(c2cccc(F)c2)C(C(=O)OC)=C1C (stereo unspecified) | . | -24.0%[8.59 µM]
COc1ccccc1C1(O)CCN(CCCn2c3ccccc3c3ccccc32)CC1 | ? | 3.98µM*
CCN(CC)CCOC(=O)C1(C2CCCCC2)CCCCC1 | ? | 11.2µM*!
CCC(C)c1cc([N+](=O)[O-])cc([N+](=O)[O-])c1OC(C)=O (stereo unspecified) | -8.0% | -4.6%
Cc1cc(OCCOCC[N+](C)(C)Cc2ccccc2)ccc1C(C)(C)CC(C)(C)C | 25.1µM* | 22.4µM*
COC(=O)[C@H](Cc1ccccc1)NC(=O)[C@@H](N)CC(=O)O | 2.9% | 22.1%
SMILES | LASV entry inh | MARV entry inh
COc1ccc2cc(CNCc3ccccc3C(F)(F)F)c(N3CCCC(CO)C3)nc2c1 (stereo unspecified) | -24.9% | 0.6%
O=C(O)Cc1ccc(O)c(O)c1 | -18.5% | 8.2%
O=C1OC2(CCCCC2)CC2=C1[C@H]1O[C@](c3ccsc3)(Cc3ccccc31)O2 | -10.8%[8.59 µM] | 35.0%[8.59 µM]
CS(=O)(=O)Nc1ccc(-c2ccc3c(NC(=O)C4CC4)n[nH]c3c2)cc1 | -74.0% | 11.4%
CNC(=O)c1cccc(C#Cc2cncnc2Nc2ccc(OCc3cccc(F)c3)c(Cl)c2)c1 | . | 2.5µM*
C[C@H]1C(C(=O)N2CCCC2)=Cc2[nH]c(=O)[nH]c2C=C1c1ccccc1 | 4.0%[8.59 µM] | 18.4%[8.59 µM]
COC(=O)C1=C(C)N(Cc2ccccc2)C(=S)NC1c1ccccc1 (stereo unspecified) | 0.1%[8.59 µM] | 5.8%[8.59 µM]
COc1cccc(-n2ncc3c(NN=Cc4ccncc4)ncnc32)c1 | 49.9% | -19.6%
C[C@@](N)(C(=O)O)c1ccc(S(=O)(=O)O)cc1 | 4.4% | 11.2%
C[C@H]1C[C@@H](C)O[C@@]2(C1)C(=O)Nc1ccccc12 | 5.3%[8.59 µM] | 5.4%[8.59 µM]
C#CCN1C(=O)CC[C@@]23C1=NC(C(=O)OC)=C(C(=O)OC)[C@@H]2N(C)c1ccccc13 | 0.7%[8.59 µM] | -9.5%[8.59 µM]
C=C1C(=C/C=C2\CCC[C@]3(C)[C@@H]([C@H](C)CCCC(C)C)CC[C@@H]23)C[C@@H](O)C[C@@H]1O | 15.8µM* | -15.1%
CCC[C@H]1CN(c2ccc(OC)cc2)C(=O)[C@H]1CC(=O)Nc1ccccc1 | . | -23.4%
O=[N+]([O-])c1ccc(-c2nc(-c3ccc(F)cc3)c(-c3ccncc3)[nH]2)cc1 | -16.0% | 11.2µM*
C=CCO[C@@H](Cn1ccnc1)c1ccc(Cl)cc1Cl | -0.8%[17.8 µM] | -4.7%[17.8 µM]
O=C(OC1CNC(C#Cc2cc3ncnc(Nc4ccc5c(cnn5Cc5ccccc5)c4)c3s2)C1)N1CCOCC1 (stereo unspecified) | 0.397µM* | ?
Cc1ccc(CN2C[C@H](Sc3ccccn3)C[C@H]2C(=O)Nc2ccc3sc(C)nc3c2)cc1 | -13.1% | ?
N#Cc1c(NC(=O)c2ccc(F)cc2)sc2c1CCCC2 | 21.3% | 48.6%
CC(C)C[C@@H](NC(=O)OCC1c2ccccc2-c2ccccc21)C(=O)O | 14.0% | 8.9%
CN1CCN(C(c2ccccc2)c2ccccc2)CC1 | 11.2µM*! | 11.2µM*!
COC(=O)C1=C(C)N(Cc2ccccc2)C(=NCCc2cccs2)NC1c1cccc(C(F)(F)F)c1 (stereo unspecified) | -11.4%[8.59 µM] | ?
COc1cccc(C(=O)NCc2nc(-c3cccc(NC(=O)c4ccoc4C)c3)oc2C)c1OC | 17.8µM* | ?
Fc1ccc(-c2c(-c3ccncc3)nc3n2CCS3)cc1 | 33.5% | ?
CC(C)(C)NC[C@H](O)COc1cccc2[nH]c(C#N)cc12 | -3.1% | -12.9%
C[C@H]1CCC/C=C/C2C[C@H](O)C[C@H]2[C@H](O)/C=C/C(=O)O1 (stereo partly specified) | 0.631µM*! | 0.631µM*
COC[C@H]1O[C@@H]2O[C@@H]1[C@@H](C=Cc1ccccc1)C[C@H]2C | 19.6%[8.59 µM] | 5.3%[8.59 µM]
COc1ccc2c(c1OC)C(Cc1ccccc1)N1CCc3cc4c(cc3C1=C2)OCO4 (stereo unspecified) | 25.1µM* | ?
